# Test results as given in PubChem BioAssay (EPA / NIEHS).
# Several values for one entry are separate records, joined by “and”; a condition that tells them apart may be missing. Equal entries are not always repeated. Activity calls are given as the source filed them. Rule for the calls: active = hit-call score of the fitted dose curve at least 0.9, where 1 is the maximum; inactive = score below 0.9.
# Read-out: Tissue plasminogen activator (tPA), PLAT (gene 5327)
# Experiment: BSK_BE3C_tPA: BioMAP Diversity Plus: BE3C Assay for Tissue plasminogen activator (tPA) Biomarker Activity (AID 2283041)
# Settings: primary human bronchial epithelial cells; actives raise or lower the signal
# Procedure: BSK_BE3C is a cell-based, multiplexed-readout assay that uses bronchial epithelial cell, a human lung primary cell, with measurements taken at 24 hours after chemical dosing in a 96-well plate.BSK_BE3C_tPA is an assay component measured in the BSK_BE3C assay. It measures tPA antibody related to regulation of gene expression using ELISA technology.Data from the assay component BSK_BE3C_tPA was analyzed into 1 assay endpoint. This assay endpoint, BSK_BE3C_tPA, was analyzed with bidirectional fitting relative to DMSO as the negative control and baseline of activity. Using a type of binding reporter, gain or loss-of-signal activity can be used to understand changes in the signaling as they relate to the gene PLAT. Furthermore, this assay endpoint can be referred to as a primary readout, because this assay has produced multiple assay endpoints where this one serves a signaling function. To generalize the intended target to other relatable targets, this assay endpoint is annotated to the protease intended target family, where the subfamily is serine protease.
# The levels of cell surface (or secreted, indicated by the prefix "s") biomarker endpoints were measured by ELISA. Overt cytotoxicity to cells in confluent adherent cultures (all systems other than the BT system) was assessed by measuring total protein levels using sulforhodamine B (SRB) staining in parallel cultures at the time of biomarker measurements, indicated as SRB endpoints. For proliferation assays for adherent cell types, individual cell types are cultured at sub-confluence and relative cell numbers quantified by SRB staining at time points optimized for each system (48 h: 3C and CASM3C systems; 72 h: BT and HDF3CGF systems; 96 h: SAg system). SRB was performed by staining cells with 0.1% SRB after fixation with 10% TCA and reading wells at 560 nm.Viability and proliferation of PBMC (T cells) was quantified by Alamar Blue reduction for the SAg and BT systems. For PBMC viability (referred to as PBMC Cytotoxicity within the assay endpoint names), cells were plated (75,000/well in a 96-well plate) and then chemical samples added for 1 h before addition of activators, SEB and TSST-1 (20 ng/mL final concentration each). Cells were incubated for 90 h. Then, Alamar Blue (20 uL/well) (Invitrogen, Cat DAL1100) was added for 6 h, and the plates were read with a fluorescence microplate reader at 546/580 nm (excitation/emission). For PBMC proliferation, cells were plated and activated as above but incubated for only 16 h prior to addition of Alamar Blue. Plates were read after 6 h.
Compound,AC50,outcome
NC(=NCCCCCCN=C(N)/N=C(\N)Nc1ccc(Cl)cc1)/N=C(\N)Nc1ccc(Cl)cc1,1.37 µM (active),–
CN(CCO)S(=O)(=O)C(F)(F)C(F)(F)C(F)(F)C(F)(F)C(F)(F)C(F)(F)C(F)(F)C(F)(F)F,–,inactive
CCCCc1oc2ccccc2c1C(=O)c1cc(I)c(OCCN(CC)CC)c(I)c1,9.06 µM (active),–
Cc1cccc2c1ccc1ccccc12,–,inactive
CC[N+](CC)(CC)Cc1ccccc1,–,inactive
CN(C)c1ccc(C(=C2C=CC(=[N+](C)C)C=C2)c2ccccc2)cc1,–,inactive
OCCN1CN(CCO)CN(CCO)C1,–,inactive
Oc1ccc(Cc2ccccc2O)cc1,–,inactive
O=C(O)C(F)(F)OC(F)(F)C(F)(F)OC(F)(F)C(F)(F)OC(F)(F)C(F)(F)C(F)(F)C(F)(F)F,4.98 µM (active) and 4.8 µM (active),–
O=C(CC(=O)C(F)(F)C(F)(F)C(F)(F)F)c1cccs1,22.3 µM (active) and 20.7 µM (active),–
CCCCC(CC)C(=O)O (stereo not given),–,inactive
CCCCC(CC)C(=O)OCCOCCOCCOCCOC(=O)C(CC)CCCC (stereo not given),–,inactive
Oc1c(Cl)cc(Cl)cc1Sc1cc(Cl)cc(Cl)c1O,4.32 µM (active) and 3.03 µM (active),–
COc1cc(OC)nc(NC(=O)NS(=O)(=O)Nc2ccccc2C(=O)N(C)C)n1,–,inactive
C=CC(=O)OCCC(F)(F)C(F)(F)C(F)(F)C(F)(F)C(F)(F)C(F)(F)C(F)(F)C(F)(F)F,–,inactive
COc1cccc(O)c1,–,inactive
COCN(COC)c1nc(N(COC)COC)nc(N(COC)COC)n1,–,inactive
C=CC(C)(CCC=C(C)C)OC(C)=O (stereo not given),26.3 µM (active),–
CCCCC=O,–,inactive
O=C(O)CCC(F)(F)C(F)(F)C(F)(F)C(F)(F)C(F)(F)C(F)(F)F,–,inactive

Compound,AC50,outcome
O=C1OC2(c3ccccc31)c1cc(I)c(O)c(I)c1Oc1c2cc(I)c(O)c1I,5.58 µM (active),–
CCCCCCCCCCCCOS(=O)(=O)O,27.5 µM (active),–
CC1=NN(c2ccccc2)C(=O)C1,–,inactive
O=C1c2ccc(O)c(O)c2C(=O)c2c(O)ccc(O)c21,–,inactive
O=S(=O)(O)C(F)(F)C(F)(F)C(F)(F)C(F)(F)C(F)(F)C(F)(F)C(F)(F)C(F)(F)C(F)(F)C(F)(F)F,–,inactive
O=C1NS(=O)(=O)c2ccccc21,–,inactive
Oc1cc2ccccc2cc1O,–,inactive
CCCCCc1ccc(O)cc1,11.6 µM (active),–
CCC(C)c1ccccc1O (stereo not given),–,inactive
Cc1[nH]nc2c1N=C(c1ccccc1Cl)c1cc([N+](=O)[O-])ccc1N2,20 µM (active),–
C=CC(=C)CC/C=C(\C)CCC=C(C)C,–,inactive
OCC(CO)(CBr)CBr,–,inactive
Clc1ccc(Nc2nnc(Cc3ccncc3)c3ccccc23)cc1,–,inactive
Cc1ccc(C(=O)c2ccccc2)cc1,–,inactive
C=COC(=O)C(C)(C)CCCCCC,20 µM (active),–
Cc1ccc(N=Nc2c(O)ccc3ccccc23)c(C)c1,–,inactive
C[C@]12CC[C@@H]3c4ccc(O)cc4CC[C@H]3[C@@H]1C[C@@H](O)[C@@H]2O,–,inactive
O=C(CCCN1CCC(O)(c2ccc(Cl)cc2)CC1)c1ccc(F)cc1,–,inactive
CCCCCCCCCCCC,–,inactive
CC(=O)Nc1ccc(O)cc1,–,inactive
